Reference: the supplement of paper PMC10127200
Counter-ions that a name gives are not always drawn.

tested on: DU145; test: Euclidean distance of Cell Painting phenotypic profile (signed KS, 77 features) to DMSO centroid (dimensionless distance); 5 or 10 uM (library dependent); higher = stronger phenotypic change vs DMSO (phenoactivity); conditions: 48 h
Procedure, shortened: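 Phenoactivity is computed as Euclidean distance to the median vehicle profile. The profiles, drawn from 77 Harmony features scored as signed Kolmogorov-Smirnov statistics versus same-plate vehicle wells, were corrected for plate position, correlation-weighted and replicate-averaged at the top dose. Stained cells were imaged confocally at 20X (9 fields/well) after 48 h with library compounds at 10 or 5 uM, 0.1% DMSO final, in five cancer lines and a healthy fibroblast line.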

| SMILES | Euclidean distance |
| --- | --- |
| C/C=C(/C)C(=O)O[C@H]1[C@H](OC(C)=O)[C@@]2(CO)C(CC1(C)C)C1=CCC3[C@@]4(C)CCC(O[C@@H]5O[C@H](C(=O)O)[C@@H](O[C@@H]6O[C@H](CO)[C@@H](O)[C@H](O)[C@H]6O)[C@H](O)[C@H]5O[C@@H]5O[C@H](CO)[C@@H](O)[C@H](O)[C@H]5O)[C@](C)(CO)C4CC[C@@]3(C)[C@]1(C)C[C@H]2O.C/C=C(\C)C(=O)O[C@H]1[C@H](OC(C)=O)[C@@]2(CO)C(CC1(C)C)C1=CCC3[C@@]4(C)CCC(O[C@@H]5O[C@H](C(=O)O)[C@@H](O[C@@H]6O[C@H](CO)[C@@H](O)[C@H](O)[C@H]6O)[C@H](O)[C@H]5O[C@@H]5O[C@H](CO)[C@@H](O)[C@H](O)[C@H]5O)[C@](C)(CO)C4CC[C@@]3(C)[C@]1(C)C[C@H]2O (stereo not given in full) [Escin] | 0.972 |
| OC(CNCC(O)C1CCc2cc(F)ccc2O1)C1CCc2cc(F)ccc2O1 (stereo not given) [Nebivolol] | 0.832 |
| COc1ccc(C[C@H](NC(=O)[C@H](C)NC(=O)CN2CCOCC2)C(=O)N[C@@H](Cc2ccccc2)C(=O)[C@@]2(C)CO2)cc1 | 5.11 |
| CC(C)N(CCCNC(=O)Nc1ccc(C(C)(C)C)cc1)C[C@H]1O[C@@H](n2ccc3c(N)ncnc32)[C@H](O)[C@@H]1O | 0.92 |
| O=C(Nc1ncc(SCCN2CCCC2)s1)[C@]1(c2ccc(S(=O)(=O)C3CC3)cc2)C[C@H]1C1CCCCC1 | 3.02 |
| CCOC(=O)CC(=O)N1CCSC1COc1ccccc1OC (stereo not given) [Moguisteine] | 1.1 |
| COc1cc(N2CCC(N3CCN(C)CC3)CC2)ccc1Nc1ncc(Cl)c(Nc2ccccc2P(C)(C)=O)n1 | 2.68 |
| CC(C)c1cc(C(C)C)c(CC(=O)NS(=O)(=O)Oc2c(C(C)C)cccc2C(C)C)c(C(C)C)c1 [Avasimibe] | 0.813 |
| C#Cc1cccc(Nc2ncnc3cc(OCCOC)c(OCCO)cc23)c1 | 1.82 |
| CC1(C)S[C@@H]2[C@H](NC(=O)C(c3ccccc3)S(=O)(=O)O)C(=O)N2[C@H]1C(=O)O (stereo not given in full) [Sulbenicillin Sodium] | 1.14 |
| COc1cc2/c(=N/c3ccc(Br)cc3F)nc[nH]c2cc1OCC1CCN(C)CC1 [Vandetanib (ZD6474)] | 2.38 |
| Cc1ccc(NC(=O)c2cccc(C(C)(C)C#N)c2)cc1Nc1ccc2ncn(C)c(=O)c2c1 | 1.98 |
| C[C@]12CC[C@@H]3c4ccc(O)cc4C[C@@H](CCCCCCCCC[S+]([O-])CCCC(F)(F)C(F)(F)F)[C@H]3[C@@H]1CC[C@@H]2O (stereo not given in full) [Fulvestrant] | 0.894 |
| CC[C@H](Nc1ncnc2[nH]cnc12)c1nc2cccc(F)c2c(=O)n1-c1ccccc1 [CAL-101 (Idelalisib. GS-1101)] | 1.32 |
| CCN1CCN(Cc2ccc(Nc3ncc(F)c(-c4cc(F)c5nc(C)n(C(C)C)c5c4)n3)nc2)CC1 [Abemaciclib] | 3.65 |
| O=c1c(-n2ccnn2)c[nH]n1-c1cc(N2CCOCC2)ncn1 [Molidustat (BAY 85-3934)] | 1.01 |
| O=c1ccn([C@@H]2O[C@H](CO)[C@@H](O)[C@H]2O)c(=O)[nH]1 [Uridine] | 0.955 |
| CN1CCN(C2=Nc3cc(Cl)ccc3Nc3ccccc32)CC1 [Clozapine] | 1.21 |
| C[C@@H]1COCCN1c1cc(C2([S@](C)(=N)=O)CC2)nc(-c2cc[nH]c3nccc2-3)n1 | 2.21 |
| CCCC(=O)O[C@]1(C(=O)COC(C)=O)CC[C@H]2[C@@H]3C[C@H](F)C4=CC(=O)C=C[C@]4(C)[C@@]3(F)[C@@H](O)C[C@@]21C [Difluprednate] | 2.59 |

| SMILES | Euclidean distance |
| --- | --- |
| CCCNCC(O)COc1ccccc1C(=O)CCc1ccccc1 (stereo not given) [Propafenone HCl] | 1.37 |
| CN1CCN(CC/C=C2/c3ccccc3Sc3ccc(S(=O)(=O)N(C)C)cc32)CC1 [Thiothixene] | 2.21 |
| Cc1cn(-c2cc(NC(=O)c3ccc(C)c(Nc4nccc(-c5cccnc5)n4)c3)cc(C(F)(F)F)c2)cn1 [Nilotinib (AMN-107)] | 3.46 |
| COc1ccc(-c2cc3c(C)nc(N)nc3n([C@H]3CC[C@H](OCCO)CC3)c2=O)cn1 | 2.31 |
| C[C@]1(COc2ccc(N3CCC(Oc4ccc(OC(F)(F)F)cc4)CC3)cc2)Cn2cc([N+](=O)[O-])nc2O1 [Delamanid] | 0.888 |
| Cc1cc2c(cc1CC(=O)c1sccc1S(=O)(=O)Nc1onc(C)c1Cl)OCO2 [Sitaxentan sodium] | 0.942 |
| CC(C)N(CCC(=O)c1ccc2ccccc2c1)Cc1ccccc1 | 0.815 |
| O=C1CCCC(=O)C1C(=O)c1ccc(C(F)(F)F)cc1[N+](=O)[O-] [Nitisinone] | 1.2 |
| CCOC(=O)C1=C(C)NC(C)=C(C(=O)OC)C1c1cccc([N+](=O)[O-])c1 (stereo not given) [Nitrendipine] | 0.908 |
| C/C(=C\C(=O)OCCCCCCCCC(=O)O)C[C@@H]1OC[C@H](C[C@@H]2O[C@H]2[C@@H](C)[C@H](C)O)[C@@H](O)[C@H]1O [Mupirocin calcium] | 1.83 |
| CN[C@@H](C)C(=O)N[C@H]1CN(C(=O)CC(C)C)CC[C@H]2CC[C@@H](C(=O)NC(c3ccccc3)c3ccccc3)N2C1=O | 0.871 |
| C[C@H]1COc2c(N3CCN(C)CC3)c(F)cc3c(=O)c(C(=O)O)cn1c23 [Levofloxacin hydrate] | 1.07 |
| O=C(Nc1ccccc1)OCC(CN1CCCCC1)OC(=O)Nc1ccccc1 (stereo not given) [Diperodon HCl] | 1.31 |
| CC(C)Oc1ccc2c(=O)c(-c3ccccc3)coc2c1 [Ipriflavone (Osteofix)] | 1.15 |
| CC(=O)[C@H]1CC[C@H]2[C@@H]3CC=C4C[C@@H](O)CC[C@]4(C)[C@H]3CC[C@]12C [Pregnenolone] | 0.872 |
| CC(C)CC(N)=O [Isovaleramide] | 0.731 |
| CCCN1CCCC[C@H]1C(=O)Nc1c(C)cccc1C [Ropivacaine] | 0.902 |
| Cc1cnc(-c2cc(N3CCN(C(=O)CCS(C)(=O)=O)CC3)ncc2Cl)c(C)c1 | 1.04 |
| COc1ccccc1N1CCN(CCCNc2cc(=O)n(C)c(=O)n2C)CC1 [Urapidil HCl] | 0.94 |
| OCCN1CCN(CCCN2c3ccccc3Sc3ccc(C(F)(F)F)cc32)CC1 [Fluphenazine dihydrochloride] | 1.87 |
